# The whole screen tested about 69,000 compounds, of which about 8,600 (12%) showed an effect of 50% or more. This is one part of a sample in which strong results are shown more often than they occur.
# Test system: Plasmodium berghei
# Assay: Screen against P. berghei liver stage (PbLuc), transformed with Luciferase, at 10uM
# Type: functional, HepG2
# Conditions: tested at 10 uM
row,SMILES,INHIBITION [%]
1,CCN1CCN(C(=O)c2cc(C(F)(F)F)n[nH]2)[C@H]2CS(=O)(=O)C[C@H]21,33.7
2,O=C(CN1CC(c2nc(C3CC3)no2)C1)NCC1CCCO1 (stereo not drawn),48
3,Cc1ccc(C(O)CNC(=O)NCc2csc(C)n2)cc1 (stereo not drawn),-34
4,CCn1ccnc1CN1CCN(CC(O)c2ccc(OC)cc2)CC1 (stereo not drawn),0.8
5,O=C1NCCCc2c1oc1ccc(O)c(CN3CCOCC3)c21,58.1
6,CN(C)c1nccc(N2CCO[C@H]3CN(Cc4ccsc4)C[C@H]32)n1,65.1
7,CC(=O)NCc1ccc(C(=O)NC2CCc3nc(C)cn3C2)o1 (stereo not drawn),17.945
8,Cn1cnnc1CN1CCC2(CCC(=O)N(Cc3ccccn3)C2)CC1,-42.2
9,Cc1cccc(C(=O)N2C[C@@H]3C(CC(=O)Nc4cccnc4)[C@@H]3C2)n1 (stereo partly drawn),30.9
10,CC(C)n1cc(CN2CCCN(C(=O)C(C)n3cccn3)CC2)cn1 (stereo not drawn),38.5
11,CO[C@H]1CCN(S(=O)(=O)N(C)C)[C@@H]2CN(Cc3cccnc3)C[C@H]12,-18.5
12,COCC(=O)N1CCC(c2c(C(=O)N(C)C)sc3ncccc23)C1 (stereo not drawn),9.54
13,c1ccc(OC2CCCC2)c(CNC2CCc3ncnn3C2)c1 (stereo not drawn),62.8
14,COC(=O)C(C)N(Cc1cc(=O)n(C)c(=O)n1C)C1CC1 (stereo not drawn),-37.1
15,CN(C)c1cc(CNC(=O)c2ccc(Br)cc2F)ccn1,16.8
16,Cc1cc(C(=O)N2CCCCC2c2nc3cc(F)ccc3[nH]2)nn1C (stereo not drawn),10.7
17,c1ccc2oc(CCCN3CCCC3Cn3cncn3)nc2c1 (stereo not drawn),30.8

row,SMILES,INHIBITION [%]
1,COCC(NC(=O)c1cccnc1)c1cccc(C(F)(F)F)c1 (stereo not drawn),7.44
2,COc1ccc(-c2cccc3c2OC(CN)C3)cc1F (stereo not drawn),47.1
3,CC(=O)N1CC2(CCCN(Cc3ccc(Cl)cc3)C2)Cc2ccccc21 (stereo not drawn),49.1
4,O=c1[nH]ncc(NCCOc2ccc3c(c2)CCC3)c1Cl,77.1
5,CC(C)c1nnc(NC(=O)c2cccc(OCC(F)(F)F)n2)[nH]1,-38.6
6,O=S(=O)(c1ccccc1)N1CCN(Cc2ccc(F)cc2Br)CC1,33.1
7,CCCc1cc(CNC2CCN(c3nc(C)cc(C)n3)CC2)on1,35.2
8,CC(C)CN1CC2(CCN(C(=O)c3nc4ncccn4n3)CC2)CC1=O,56
9,CN(C)CCN(CC1CCCO1)S(=O)(=O)NCc1ccccc1 (stereo not drawn),19.4
10,CCNc1ncc(-c2cc(-c3ccn(C)c3)nc(N)c2C#N)cn1,36
11,CN(CC1CCOC1)S(=O)(=O)c1cccc(C(=O)N2CCCCCC2)c1 (stereo not drawn),-7.57
12,CN(CC(=O)N1CCC(Oc2ccc(C(F)(F)F)cn2)CC1)S(C)(=O)=O,-20.5
13,CNc1cc(C(=O)NCCC2=CSC3=NCCCN23)ccn1,50.3
14,CCNC(=O)C1CCN(c2cc(-c3ccccc3F)nc3ccnn23)C1 (stereo not drawn),53.3
15,CCC(=O)N1CCN(Cc2cc(-c3ccncc3)nn2C)CC1,19.3
16,Cc1ccc(OCC(O)CN(C)CC(=O)NC(C)C)c(C)c1 (stereo not drawn),33

# From ChEMBL document CHEMBL4513216, “Probing the Open Global Health Chemical Diversity Library for Multistage-Active Starting Points for Next-Generation Antimalarials” (ACS Infect Dis, 2020)
